# Experimental data published in PubChem BioAssay (NCATS).
# Inconclusive results are not listed. Activity calls are given as the source filed them. Unless noted, calls follow the shape of the dose curve; as a rule, active = well fitted curve in either direction with a large enough effect (not every such curve was filed as active); inconclusive = small, poorly fitted or top-dose-only effect, or another doubt; inactive = flat fitted curve, though single readings scatter.
# Key:
# [1] = target: Mitogen-activated protein kinase 10 (Mus musculus) (UniProt Q61831); experiment: JNK3 AlphaScreen Assay (AID 530);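 also: kinase came from lysate of stimulated human HepG2 cells; signal reports phosphorylation of biotinylated GST-cJun 1-79 at Ser73 with 10 µM ATP; series mostly up to about 57 µM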
# Procedure, shortened: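 HepG2 lysate (IL-1b/TNFa pre-activated) + biotin-GST-cJun 1-79 + anti-pSer73 cJun; cpd titration, 15 min RT; ATP 10 uM start; Tris pH 7.6, MgCl2, DTT, vanadate; beads in EDTA buffer; AlphaScreen.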
# [2] = target: 3',5'-cyclic-AMP phosphodiesterase 4B (Homo sapiens) (UniProt Q07343); experiment: qHTS Assay for Inhibitors of PDE-IV (AID 607; active = well fitted activation curve with a large enough effect in the main read-out, with a control signal flat, not every such curve was filed as active)
# Sequence of 3',5'-cyclic-AMP phosphodiesterase 4B (Homo sapiens) (Q07343 whole entry, looked up): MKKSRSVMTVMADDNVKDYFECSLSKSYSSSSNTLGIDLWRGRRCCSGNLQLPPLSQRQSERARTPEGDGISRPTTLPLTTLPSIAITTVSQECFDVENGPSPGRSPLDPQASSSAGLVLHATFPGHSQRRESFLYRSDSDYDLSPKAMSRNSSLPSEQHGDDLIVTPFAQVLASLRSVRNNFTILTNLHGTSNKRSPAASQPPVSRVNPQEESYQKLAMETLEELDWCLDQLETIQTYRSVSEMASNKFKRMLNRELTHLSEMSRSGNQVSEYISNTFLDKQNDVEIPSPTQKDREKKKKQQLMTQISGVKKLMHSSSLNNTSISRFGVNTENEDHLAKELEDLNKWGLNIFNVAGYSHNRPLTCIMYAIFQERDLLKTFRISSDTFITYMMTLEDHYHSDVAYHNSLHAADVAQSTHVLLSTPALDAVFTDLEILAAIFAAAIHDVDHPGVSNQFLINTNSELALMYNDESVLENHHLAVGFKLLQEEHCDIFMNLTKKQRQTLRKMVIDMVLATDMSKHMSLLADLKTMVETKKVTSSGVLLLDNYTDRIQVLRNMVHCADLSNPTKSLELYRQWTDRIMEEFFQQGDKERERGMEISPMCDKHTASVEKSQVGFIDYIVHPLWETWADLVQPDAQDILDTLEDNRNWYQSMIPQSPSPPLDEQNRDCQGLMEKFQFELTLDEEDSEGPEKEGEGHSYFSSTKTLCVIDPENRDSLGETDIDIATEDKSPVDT
# Procedure, shortened: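 The readout is membrane depolarisation from a cAMP-sensing CNG channel, detected with a potential dye at ex 535/em 590. Cells were HEK293-derived (endogenous PDE-IV) at 1000 cells/well, titrated up to 22.9 uM final.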
SMILES,outcome [1],outcome [2]
C[C@@H](C(=O)NCC1CC1)[C@H]1C[C@]1(C)[C@H](NC(=O)OCc1ccccc1)c1ccccc1,inactive,inactive
COC(=O)[C@@]1(Cc2ccccc2)[C@H]2c3cc(C(=O)N4CCCC4)n(CCSCCO)c3C[C@H]2CN1C(=O)c1ccccc1,inactive,inactive
C[C@@H](C(=O)NCC1CC1)[C@@H]1C[C@@]1(C)[C@@H](NC(=O)OCc1ccccc1)c1ccccc1,inactive,inactive
C[C@@H](C(=O)N[C@@H](CO)Cc1ccccc1)[C@@H]1C[C@@]1(C)[C@@H](NC(=O)OCc1ccccc1)c1ccccc1,inactive,inactive
COC(=O)[C@@]1(Cc2ccc(OC)cc2)[C@H]2c3cc(C(=O)N4CCCC4)n(Cc4ccc(S(C)(=O)=O)cc4)c3C[C@H]2CN1C(=O)c1ccccc1,inactive,inactive
COC(=O)[C@@]1(Cc2ccccc2)[C@H]2c3cc(C(=O)N4CCCC4)n(Cc4ccccc4)c3C[C@H]2CN1C(=O)c1ccccc1,inactive,inactive
COC(=O)[C@H]1C[C@@H]1[C@H](N)c1ccccc1,inactive,inactive
C/C(=C\C1CCCCC1)C(NC(=O)c1cccnc1)c1ccc(-c2ccccc2)cc1 (stereo unspecified),inactive,inactive
COCCn1c(C(=O)N(C)C)cc2c1C[C@H]1CN(C(=O)c3ccccc3)[C@@](Cc3ccc(F)cc3)(C(=O)OC)[C@@H]21,inactive,
COC(=O)[C@@]1(Cc2ccccc2)[C@H]2c3cc(C(=O)N(C)C)n(Cc4nc5ccccc5[nH]4)c3C[C@H]2CN1C(=O)c1ccccc1,inactive,inactive
COC(=O)[C@@]1(Cc2ccc(OC)cc2)[C@H]2c3cc(C(=O)N4CCCC4)n(Cc4ccc(O)c(OC)c4)c3C[C@H]2CN1C(=O)c1ccccc1,inactive,inactive
COC(=O)[C@@]1(Cc2ccc(F)cc2)[C@H]2c3cc(C(=O)N(C)C)n(CCN4CCOCC4)c3C[C@H]2CN1C(=O)c1ccccc1,inactive,inactive
CCCC[C@@H]1C[C@H]1C(NS(=O)(=O)c1cccc2cccnc12)c1ccc(-c2ccccc2)cc1 (stereo partly specified),inactive,
COC(=O)[C@H]1C[C@@H]1[C@H](NC(C)=O)c1ccccc1,inactive,inactive
COC(=O)[C@@]1(Cc2ccc(OC)cc2)[C@H]2c3cc(C(=O)N(C)C)n(Cc4cc(C)n(C)n4)c3C[C@H]2CN1C(=O)c1ccccc1,inactive,inactive
O=C(NCC1CC1)[C@@H]1C[C@H]1[C@@H](NP(=O)(c1ccccc1)c1ccccc1)c1ccccc1,inactive,inactive
COC(=O)[C@@]1(Cc2ccc(OC)cc2)[C@H]2c3cc(C(=O)N4CCCC4)n(Cc4cc(F)c(F)c(F)c4)c3C[C@H]2CN1C(=O)c1ccccc1,inactive,inactive
COC(=O)[C@@]1(Cc2ccc(OC)cc2)[C@H]2c3cc(C(=O)N4CCCC4)n(Cc4ccccn4)c3C[C@H]2CN1C(=O)c1ccccc1,inactive,inactive
C[C@@H](C(=O)NCc1ccccc1)[C@@H]1C[C@@]1(C)[C@@H](NC(=O)OCc1ccccc1)c1ccccc1,inactive,inactive
COC(=O)[C@@]1(Cc2ccc(OC)cc2)[C@H]2c3cc(C(=O)N4CCCC4)n(Cc4ccsc4Br)c3C[C@H]2CN1C(=O)c1ccccc1,inactive,inactive
COC(=O)Cn1c(C(=O)N(C)C)cc2c1C[C@H]1CN(C(=O)c3ccccc3)[C@@](Cc3ccc(F)cc3)(C(=O)OC)[C@@H]21,inactive,inactive
CCC/C=C(\CCC)C(NC(=O)OCC(C)C)c1ccccc1 (stereo unspecified),inactive,inactive
COC(=O)[C@@]1(Cc2ccc(OC)cc2)[C@H]2c3cc(C(=O)N4CCCC4)n(CCN4CNCC4=O)c3C[C@H]2CN1C(=O)c1ccccc1,inactive,inactive
COC(=O)[C@@]1(Cc2ccc(OC)cc2)[C@H]2c3cc(C(=O)N4CCCC4)n(CCc4ccc(O)c(O)c4)c3C[C@H]2CN1C(=O)c1ccccc1,inactive,inactive
Cc1ccc(CNC(=O)[C@H](C)[C@H]2C[C@]2(C)[C@H](NC(=O)OCc2ccccc2)c2ccccc2)c(F)c1F,inactive,inactive
COC(=O)[C@@]1(Cc2ccc(OC)cc2)[C@H]2c3cc(C(=O)N(C)C)n(Cc4ccc(OC(F)(F)F)cc4)c3C[C@H]2CN1C(=O)c1ccccc1,inactive,inactive
COC(=O)[C@@H]1C[C@H]1[C@@H](NC(C)=O)c1ccccc1,inactive,inactive
COC(=O)[C@@]1(Cc2ccc(OC)cc2)[C@H]2c3cc(C(=O)N4CCCC4)n(Cc4ccc(OC(F)(F)F)cc4)c3C[C@H]2CN1C(=O)c1ccccc1,inactive,inactive
C[C@@H](C(=O)N[C@@H](CO)Cc1ccccc1)[C@H]1C[C@]1(C)[C@H](NC(=O)OCc1ccccc1)c1ccccc1,inactive,inactive
